PP5 inh: PP5 (human) phosphatase inhibition; 320,000 compounds, 0.18% hits; purified PP5c, OMFP substrate fluorescence; P53041; inhibition, % at 6.7 µM;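 active means inhibition above the campaign's mean inhibition across all tested compounds plus 3 SD, cut at about 9.5% in these data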;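 further: 0% = DMSO only and 100% = 100 µM cantharidin control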
GASC-1 inh: inhibitors of human GASC-1 (JMJD2C) demethylase. inhibition, % at 2.35 µM. 330,000 compounds, 0.069% hits. AID 2099. Q9H3R0. GST-JMJD2C(1-420) H3K9me3 demethylation, DELFIA europium;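 active means more than half of a compound's replicate wells show inhibition beyond 50%, single wells judged on their own value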;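 further: signal counts dimethyl H3K9 product captured on neutravidin plate; 0% = median of DMSO wells and 100% = 0.3 times that DMSO median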
Target sequence (Q9H3R0 1-420 limits assumed): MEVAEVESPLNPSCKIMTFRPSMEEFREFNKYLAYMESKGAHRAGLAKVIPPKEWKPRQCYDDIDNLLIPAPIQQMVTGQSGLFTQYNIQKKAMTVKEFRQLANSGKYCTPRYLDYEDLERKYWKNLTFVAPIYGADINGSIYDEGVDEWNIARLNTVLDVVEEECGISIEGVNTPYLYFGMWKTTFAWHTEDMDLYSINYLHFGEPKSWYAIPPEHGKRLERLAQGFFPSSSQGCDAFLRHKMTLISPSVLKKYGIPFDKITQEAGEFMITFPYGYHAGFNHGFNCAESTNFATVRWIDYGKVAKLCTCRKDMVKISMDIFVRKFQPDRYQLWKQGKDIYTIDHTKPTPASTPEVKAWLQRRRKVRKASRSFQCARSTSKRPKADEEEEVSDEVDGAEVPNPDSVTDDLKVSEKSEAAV
NR1D1 modulator: modulates human Rev-erb alpha binding to DNA; Rev-erbα–FITC-DNA binding, fluorescence polarization, 90 min; 370,000 compounds, 0.79% hits; activity, % at 10 µM;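 active means activity above about 14%, limit read from the data; passing the limit was not always enough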;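 further: 0% = DMSO wells with 35 nM protein and 100% = DMSO wells with 750 nM protein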
KLK7 zymogen act: proKLK7 (human) activation, primary screen; P49862; purified proKLK7, EDANS-DABCYL substrate fluorescence; 100% is mature enzyme control, 0% vehicle; activation, % at 7 µM; 370,000 compounds, 0.9% hits;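 active means activation above the mean of all tested compounds plus 3 SD, computed per campaign excluding outliers beyond control limits, cut at about 13% in these data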
PP1 counter: counter-screen for PP5 inhibitors: inhibitors of human PP1-alpha; purified PP1alpha, OMFP fluorescence; inhibition, % at 6.7 µM; 320,000 compounds, 0.9% hits; AID 2235;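 active means inhibition above the mean inhibition of all tested compounds plus 3 SD, computed separately for each screening campaign, cut at about 15% in these data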
PG9 binder: binds the HIV-1 gp120 antibody PG9; inhibition, % at 6.7 µM; TR-FRET gp120-PG9 antibody binding; 360,000 compounds, 0.43% hits; in the data active means inhibition above about 8.5%
PP1 inh confirm: confirmation of human PP1 phosphatase inhibitors; shares compounds with PP1 counter; purified PP1alpha, OMFP substrate fluorescence; inhibition, % at 6.7 µM; 1,900 compounds, 52% hits; AID 2358;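 active means mean PP1 inhibition above a set limit taken from the earlier primary screen, cut at about 15% in these data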
PP5 counter: counter-screen for PP1 inhibitors: human PP5 phosphatase inhibition; shares compounds with PP1 counter; purified PP5c, OMFP fluorescence; inhibition, % at 6.7 µM; 1,900 compounds, 4% hits; AID 2360;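 active means mean PP5 inhibition over triplicate wells above about 9.5% taken from the earlier PP1 screen, limit read from the data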
Starred values were filed as active, the others as inactive. Hits are enriched below; roughly 2.8% of the tested compounds scored in any of these assays.

Results for CN1CCC(N[C@@H](Cc2c[nH]c3ccccc23)C(=O)NCCCc2ccccc2)(C(=O)NCCc2c[nH]c3ccccc23)CC1 ?
NR1D1 modulator: 0

What do the screens show for `CCCSc1ncnc2c1oc1ccccc12`?
PP5 inh: 0; GASC-1 inh: -21; NR1D1 modulator: -2; PP1 counter: -1

What do the screens show for `CCCc1cc(=O)oc2cc(OCC(=O)N3CC[C@@]4(O)CCCC[C@H]4C3)ccc12`?
NR1D1 modulator: 0; KLK7 zymogen act: 1; PG9 binder: 0

What do the screens show for `Nc1nn2c(-c3ccccc3)cc(=O)[nH]c2c1N=Nc1ccc(O)cc1`?
PP5 inh: 3; GASC-1 inh: 51*; NR1D1 modulator: 11; KLK7 zymogen act: 0; PP1 counter: 28*; PG9 binder: -8; PP1 inh confirm: 20*; PP5 counter: 1

What do the screens show for `Cc1ccccc1NC(=O)C(=O)NNC(=O)COc1ccc2ccccc2c1`?
PP5 inh: 0; GASC-1 inh: 18; NR1D1 modulator: 7; KLK7 zymogen act: 0; PP1 counter: 18*; PG9 binder: -4; PP1 inh confirm: 15; PP5 counter: -6

Results for Cc1nnc(NC(=O)c2ccc(S(=O)(=O)N3CCc4ccccc4C3)cc2)o1 ?
PP5 inh: 2; GASC-1 inh: -11; NR1D1 modulator: -2; KLK7 zymogen act: 0; PP1 counter: 24*; PG9 binder: 1; PP1 inh confirm: 21*; PP5 counter: -3

How did COc1ccc(C2CC(c3ccccc3)=NN2C(=O)COC(=O)c2cc(S(=O)(=O)N3CCOCC3)ccc2Cl)cc1 (stereo not drawn) do in these assays?
PP5 inh: 6; GASC-1 inh: 7; NR1D1 modulator: 11; KLK7 zymogen act: 0; PP1 counter: 20*; PG9 binder: -1; PP1 inh confirm: 9; PP5 counter: -2

What do the screens show for `Cc1cc2c(nc1C)CCCN2S(=O)(=O)c1ccc(C(F)(F)F)cc1`?
NR1D1 modulator: 1; KLK7 zymogen act: 0; PG9 binder: 1

How did CC(C)CN1C(=O)[C@@]2(CC(=O)N(C)C2c2ccccc2)c2cc(-n3cc(C(C)(C)O)nn3)ccc21 (stereo partly drawn) do in these assays?
NR1D1 modulator: -3; KLK7 zymogen act: 0

What do the screens show for `Cc1ccc2nc(-c3ccccn3)c(Nc3ccccc3C)n2c1`?
PP5 inh: 4; GASC-1 inh: -14; NR1D1 modulator: -4; KLK7 zymogen act: 0; PP1 counter: 30*; PG9 binder: 0; PP1 inh confirm: 42*; PP5 counter: 5

Results for O=C(C1CCN(Cc2cn[nH]c2-c2ccc(F)cc2F)CC1)N1CCOCC1 ?
PP5 inh: 0; GASC-1 inh: -32; NR1D1 modulator: 3; KLK7 zymogen act: 0; PP1 counter: 43*; PG9 binder: -2; PP1 inh confirm: -3; PP5 counter: -1

What do the screens show for `CCOC(=O)N1CCN(C(=O)C[C@@H]2C[C@]3(C(=O)OCC)CCC4=C3N(CCC4)C2=O)CC1`?
NR1D1 modulator: 2; KLK7 zymogen act: 0

How did Cc1cc(C(=O)COC(=O)c2ccc[nH]c2=O)c(C)n1-c1ccc(Br)cc1 do in these assays?
PP5 inh: 3; GASC-1 inh: 4; NR1D1 modulator: 4; KLK7 zymogen act: 0; PP1 counter: 18*; PG9 binder: -2; PP1 inh confirm: 8; PP5 counter: -6

How did O=C(Nc1nc(-c2nc3ccccc3s2)cs1)C1CC1 do in these assays?
PP5 inh: 1; GASC-1 inh: 2; NR1D1 modulator: -1; KLK7 zymogen act: -2; PP1 counter: 24*; PG9 binder: 0; PP1 inh confirm: 26*; PP5 counter: 0

Results for C=CCOC(=O)C1=C(C)NC(SCC(=O)Nc2nccs2)=C(C#N)C1c1cccs1 (stereo not drawn) ?
PP5 inh: 3; GASC-1 inh: -5; NR1D1 modulator: 3; KLK7 zymogen act: 2; PP1 counter: 11; PG9 binder: -1

Results for COC(=O)c1ccc(CNC(=O)c2ccc(COc3ccccc3)cc2)cc1 ?
PP5 inh: 0; GASC-1 inh: 2; NR1D1 modulator: -4; KLK7 zymogen act: 0; PP1 counter: 26*; PG9 binder: -3; PP1 inh confirm: 24*; PP5 counter: -2

How did CCC[C@H]1[C@@H](OC(=O)NCc2cccc(Cl)c2)CC[C@@]23CCCN2C(=O)CCC[C@@H]13 do in these assays?
NR1D1 modulator: 6

What do the screens show for `Cc1cc(/C=C2\SC(=Nc3ccccc3)NC2=O)c(C)n1-c1ccc(S(N)(=O)=O)cc1`?
PP5 inh: 4; GASC-1 inh: 12; NR1D1 modulator: 2; KLK7 zymogen act: 0; PP1 counter: 18*; PG9 binder: 0; PP1 inh confirm: 7; PP5 counter: 0

What do the screens show for `Fc1ccc(Oc2nc(-c3ccccn3)nc3ccccc23)cc1`?
PP5 inh: 0; GASC-1 inh: 0; NR1D1 modulator: -2; KLK7 zymogen act: 0; PP1 counter: 18*; PG9 binder: 0; PP1 inh confirm: 23*; PP5 counter: -3

Results for Cc1cc(C)cc(NS(=O)(=O)c2ccc3[nH]cc(C(=O)N4CCc5ccccc54)c(=O)c3c2)c1 ?
PP5 inh: 1; GASC-1 inh: 16; NR1D1 modulator: 1; KLK7 zymogen act: 0; PP1 counter: 7; PG9 binder: 1

How did CN(C)S(=O)(=O)c1ccc(N2CCCC2)c(C(=O)NCCc2ccc(F)cc2)c1 do in these assays?
PP5 inh: 2; GASC-1 inh: 7; NR1D1 modulator: 6; KLK7 zymogen act: 0; PP1 counter: 1; PG9 binder: -1

How did Cc1cc(N/N=C/c2ccc(Cl)cc2)nc(NCc2ccccc2)n1 do in these assays?
PP5 inh: 6; GASC-1 inh: -7; NR1D1 modulator: -9; KLK7 zymogen act: -1; PP1 counter: 19*; PG9 binder: 1; PP1 inh confirm: 2; PP5 counter: -1

Results for N#Cc1cc2c(=O)n3ccccc3nc2n(Cc2cccnc2)c1=O ?
PP5 inh: -1; GASC-1 inh: 4; NR1D1 modulator: -5; KLK7 zymogen act: 12; PP1 counter: 0; PG9 binder: 1

What do the screens show for `Cc1nc(N2CCN(c3ccccn3)CC2)c2c(C)c(C(=O)Nc3ccccc3F)sc2n1`?
PP5 inh: -1; GASC-1 inh: 14; NR1D1 modulator: 15; KLK7 zymogen act: 0; PP1 counter: -4; PG9 binder: 2

Results for CCOc1ccc(CCNC(=O)c2cc3sccc3n2Cc2cccc(C)c2)cc1OCC ?
NR1D1 modulator: -6

What do the screens show for `C[N@+]12CCCC[C@@H]1CCC(=C(c1cccs1)c1cccs1)C2`?
NR1D1 modulator: 0

High-throughput results (PubChem)
